{"source": "PubChem BioAssay AID463173", "about": "(ICCB-Longwood Screening Facility, Harvard Medical School, 2010)", "note": "Hit rate of the full screen: of about 52,000 compounds, about 4,300 (8.3%) were called active. Rule as the data show it: active = survival mostly below about 52% (no sharp cut-off); inactive = mostly above about 56%. Many of the other results were omitted from the sample, so actives are more common in it than they were."}
{"system": "DeltatarO mutant", "experiment": "S. aureus survival, RN4220 and DeltatarO strains – OD600, teichoic acid synthesis inhibitors, primary screen (AID 463173)", "details": "S. aureus RN4220 wild type/DeltatarO growth, OD600, 18 h, active compounds read low, screened at 18.75 µg/mL (by protocol)"}
{"smiles": "CCn1cc(C(=O)N2CCN(c3ccc(C(C)=O)cc3)CC2)c2cc(OC)c(OC)cc2c1=O", "survival": "164% (inactive)"}
{"smiles": "CC(C)OCCCNC(=O)CSc1c2c(nc3ccc(Cl)cc13)CCCC2", "survival": "71% (inactive)"}
{"smiles": "O=c1[nH]nc(SC(F)(F)C(F)(F)C(F)(F)F)c(=O)[nH]1", "survival": "37% (active)"}
{"smiles": "Cc1ccc(CN(Cc2ccco2)C(=O)COc2ccccc2C)cc1", "survival": "40% (active)"}
{"smiles": "COc1cccc(N2CC(NC(=O)c3ccc(S(=O)(=O)N4CCOCC4)cc3)CC2=O)c1", "note": "(centres undefined)", "survival": "117% (inactive)"}
{"smiles": "COC(=O)c1ccccc1NC(=O)Cn1c(=O)n(-c2ccc(Cl)cc2)c(=O)c2c(C)c(C)sc21", "survival": "86% (inactive)"}
{"smiles": "CCOC(=O)c1c(C)sc(-c2c(-c3ccc4c(c3)OCCO4)[nH]c3c2c(=O)n(C)c(=O)n3C)c1O", "survival": "128% (inactive)"}
{"smiles": "O=c1c(NCc2ccccc2Cl)nccn1-c1ccccc1", "survival": "17% (active)"}
{"smiles": "CCOC(=O)Cc1cc(=O)[nH]c(/N=C(\\N)Nc2ccc3ccccc3c2)n1", "survival": "98% (inactive)"}
{"smiles": "Cc1ccc(NC(=O)Cn2c(=O)n(-c3ccc(C)cc3)c(=O)c3c2cnn3C)cc1", "survival": "63% (inactive)"}
{"smiles": "Cc1ccc(-c2nc(SCc3ccc(Br)cc3)n3[nH]c(=O)cc3n2)cc1", "survival": "37% (active)"}
{"smiles": "COc1cc(C(=O)Nc2sc3c(c2C(N)=O)CCC(C)C3)cc(OC)c1OC", "note": "(centres undefined)", "survival": "53% (inactive)"}
{"smiles": "CCS(=O)(=O)c1ncc(N(Cc2ccccc2)Cc2ccco2)c(C(=O)Nc2ccc(C)c(C)c2)n1", "survival": "52% (inactive)"}
{"smiles": "O=c1[nH]c(SCc2c(F)cccc2Cl)nc2c1CCC2", "survival": "74% (inactive)"}
{"smiles": "CCn1c2ccccc2c2cc(CN3CCN(Cc4cccc(Cl)c4)CC3)ccc21", "survival": "-1% (active)"}
{"smiles": "O=C(CSc1ccccc1)NCc1ccc2c(c1)CCN2C(=O)c1ccc(F)cc1", "survival": "88% (inactive)"}
{"smiles": "COc1cccc(CNC(=O)c2cc(=O)[nH]c3ccc(S(=O)(=O)N4CCCC4)cc23)c1", "survival": "60% (inactive)"}
{"smiles": "CC1CCN(S(=O)(=O)c2ccc3c(ccc(=O)n3CC(=O)Nc3ccc(C(C)C)cc3)c2)CC1", "survival": "0% (active)"}
{"smiles": "CCN(CCCNC(=O)CN1N=C(c2ccc(OC)cc2)CCC1=O)c1cccc(C)c1", "survival": "123% (inactive)"}
{"smiles": "CCS(=O)(=O)N1N=C(c2ccc(C)cc2)CC1c1cc2ccc(OC)cc2nc1Cl", "note": "(centres undefined)", "survival": "44% (active)"}
{"smiles": "Cc1ccc(NC(=O)CCNS(=O)(=O)c2ccc3c(c2)CCCC(=O)N3)cc1", "survival": "77% (inactive)"}
{"smiles": "O=S(=O)(c1ccc(Cl)cc1)c1nc(-c2ccccc2Br)oc1N1CCOCC1", "survival": "59% (inactive)"}
{"smiles": "CN(C)c1ccc(-n2c(CCC(=O)O)ccc2-c2ccccc2)cc1", "survival": "60% (inactive)"}
{"smiles": "CC(C)c1ccc2oc(-c3cc(NC(=O)c4cccnc4)ccc3Cl)nc2c1", "survival": "-2% (active)"}
{"smiles": "N#Cc1c(-n2ncnc2-c2cccc(Cl)c2)sc2c1CCCCC2", "survival": "61% (inactive)"}
{"smiles": "Cc1ccc(NC(=O)C(C)n2nnc3sc4c(c3c2=O)CCCC4)cc1Cl", "note": "(centres undefined)", "survival": "82% (inactive)"}
{"smiles": "CCOc1ccc(NC(=O)Cn2cc(S(=O)(=O)c3ccc(C)cc3)c(=O)c3cc(F)ccc32)cc1", "survival": "74% (inactive)"}
{"smiles": "Cc1cccc(N(CC(O)Cn2c3ccccc3c3ccccc32)S(=O)(=O)c2ccc(F)cc2)c1", "note": "(centres undefined)", "survival": "58% (inactive)"}
{"smiles": "COc1ccccc1N1CCN(c2nc3c(S(=O)(=O)c4ccc(C)c(C)c4)nnn3c3ccc(Cl)cc23)CC1", "survival": "81% (inactive)"}
{"smiles": "CCC(Sc1nc2nccnc2c(=O)n1Cc1ccc(Cl)cc1)C(=O)NC1CCCCC1", "note": "(centres undefined)", "survival": "19% (active)"}
{"smiles": "O=C(NC1CCCCC1)N1CCN(c2ccccn2)CC1", "survival": "94% (inactive)"}
{"smiles": "COc1cc(C2c3c(oc4ccccc4c3=O)C(=O)N2c2ccccn2)cc(OC)c1OC", "note": "(centres undefined)", "survival": "146% (inactive)"}
{"smiles": "CCc1nn2c(-c3ccccc3OC)ccnc2c1-c1ccccc1", "survival": "0% (active)"}
{"smiles": "CCN(c1cccc(C)c1)S(=O)(=O)c1c(C)nc2sc(C)cn2c1=O", "survival": "73% (inactive)"}
{"smiles": "Cc1ccc(CNC(=O)c2ccc3c(c2)CCN3S(=O)(=O)c2ccc(Br)cc2)cc1", "survival": "80% (inactive)"}
{"smiles": "Cc1ccc(C)c(N2CCN(CCCNC(=O)c3ccc4nc(N5CCCCC5)sc4c3)CC2)c1", "survival": "71% (inactive)"}
{"smiles": "CC1CCC(NC(=O)c2ccc(CS(=O)(=O)c3cccc(C(F)(F)F)c3)o2)CC1", "note": "(centres undefined)", "survival": "75% (inactive)"}
{"smiles": "CCCN1C(=O)C2(c3ccccc31)c1c(oc3ccc(C)cc3c1=O)C(=O)N2CCOC", "note": "(centres undefined)", "survival": "60% (inactive)"}
{"smiles": "CC(=O)N/C(N)=N\\c1nc(C)c2ccc(C)cc2n1", "survival": "73% (inactive)"}
{"smiles": "C=CCc1c(C)nc2nc(SCC(=O)Nc3cccc(Cl)c3)nn2c1C", "survival": "102% (inactive)"}
{"smiles": "O=C(NCc1ccccc1)c1cccn1-c1nnc(N2CCCC2)s1", "survival": "55% (inactive)"}
{"smiles": "Fc1ccc(C(NCCc2ccc(Cl)cc2)c2nnc(-c3ccccc3)o2)c(Cl)c1", "note": "(centres undefined)", "survival": "-2% (active)"}
{"smiles": "COc1ccc(CCC(=O)NC2CC(=O)N(c3ccccc3)C2)cc1", "note": "(centres undefined)", "survival": "126% (inactive)"}
{"smiles": "CC1OC(Nc2ccc(OC(F)(F)F)cc2)C(O)C(O)C1O", "note": "(centres undefined)", "survival": "84% (inactive)"}
{"smiles": "CC1=C(C(=O)Nc2ccccc2C)C(c2ccncc2)n2nc(SCc3ccccc3Cl)nc2N1", "note": "(centres undefined)", "survival": "62% (inactive)"}
{"smiles": "CCOc1ccc(N(CC)S(=O)(=O)N2CCCC(C(=O)Nc3ccc(NC(C)=O)cc3)C2)cc1", "note": "(centres undefined)", "survival": "84% (inactive)"}
{"smiles": "COc1ccc(OC)c(CCNC(=O)CCCn2c(=O)c3cccn3c3ccc(F)cc32)c1", "survival": "88% (inactive)"}
{"smiles": "CCn1ccc2cc(S(=O)(=O)N3CCC(C(=O)NCc4ccc(F)cc4)CC3)ccc21", "survival": "85% (inactive)"}
{"smiles": "CCOC(=O)c1c(NC(=O)CCCOc2ccc(C)cc2)sc2c1CCC(C)C2", "note": "(centres undefined)", "survival": "10% (active)"}
{"smiles": "O=C(NCc1ccc(Cl)cc1)c1cnc(N2CCCCC2)c2ccccc12", "survival": "84% (inactive)"}
{"smiles": "CCNC(=O)c1cnc2sc(N3CCC(C)CC3)nn2c1=O", "survival": "74% (inactive)"}
{"smiles": "CCCn1c2ccccc2c2cnn(CC(=O)NCCc3ccc(OCC)c(OCC)c3)c(=O)c21", "survival": "92% (inactive)"}
{"smiles": "CCc1ccc(CNC(=O)c2cc3c(s2)-c2ccccc2OC3)cc1", "survival": "61% (inactive)"}
{"smiles": "CCOC(=O)Cc1ccc(NC(=O)N(Cc2ccc(OC)cc2)C2CCN(C(C)=O)CC2)cc1", "survival": "88% (inactive)"}
{"smiles": "Cc1ccc(NC(=O)C(C)Sc2nc(=O)cc(N)n2-c2cccc(C)c2)cc1", "note": "(centres undefined)", "survival": "59% (inactive)"}
{"smiles": "Cc1cccc(N2CCN(C(=O)CCNS(=O)(=O)c3ccc4c(c3)CCN4C(=O)C3CC3)CC2)c1C", "survival": "73% (inactive)"}
{"smiles": "COc1ccc(NC(=O)CSc2nc(C)cc(C)c2C(=O)Nc2ccccc2OC)cc1", "survival": "51% (inactive)"}
{"smiles": "CC1=C(c2ccc(C)c(C)c2)S(=O)(=O)N(Cc2ccc(C(=O)NCc3ccc(C)cc3)cc2)C1=O", "survival": "92% (inactive)"}
{"smiles": "CCN(CC)CCCNC(=O)CSc1nc2nc(C)c(Cc3c(F)cccc3Cl)c(C)n2n1", "survival": "146% (inactive)"}
